The list is not random: actives were taken first. Their share in the collection is about 9.3%.
Rab9 promoter act = activators of Rab9 promoter; hit rate 2.8% among 320,000; Potency, µM (top dose mostly 9.22 µM), without a hit: at the top dose activation, negative = inhibition, most hits filed as activators; Huh7 Rab9 promoter-luciferase reporter, luminescence, 24 h; further: % of control where 0% means no effect; nearly all actives have a fitted effect of over 60% in size
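Measured in stably transfected Huh7 cells bearing a Rab9 promoter–luciferase construct: 24 h compound treatment at 37 °C, followed by luminescence detection.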
ELG1 genotox = induces genotoxicity in HEK293T cells with luciferase-tagged ELG1; HEK293T ELG1-luciferase reporter, luminescence, 16 h; Potency, µM (top dose mostly 46 µM), without a hit: at the highest dose activity change, positive = activation, usual class: activators; hit rate 1.3% among 330,000; further: % of control where 0% means no effect; nearly all actives have a fitted effect of over 60% in size
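Step 1: seed 2,000 HEK293T ELG1-luciferase cells per well. Step 2: add compound or DMSO, incubate 16 hr at 37 °C. Step 3: ONE-Glo, 30 min at room temperature, read luminescence.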
ELG1 repair inh = ELG1-dependent DNA repair inhibition; HEK293T ELG1-luciferase reporter, luminescence, 16 h; DNA damage induced by 5-fluorouridine; Potency, µM (highest dose often 46.1 µM), for inactives: at the highest dose activity change, negative = inhibition, actives largely listed as inhibitors; hit rate 2.3% among 330,000; AID 504467; further: on the % scale 0 is the no-effect control and ±100 the full control effect; nearly all actives have a fitted effect of over 55% in size
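Reporter activity after DNA damage by 5-fluorouridine is monitored. Compound-treated cells incubate 16 hr at 37 °C, then ONE-Glo is added for 30 min before luminescence reading.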
FLuc modulator = firefly luciferase modulation, counter-screen for miR-21 project; hit rate 6.9% among 360,000; P08659; Potency, µM (series often up to 57.5 µM), inactives show at the top dose activity change, negative = inhibition, usual class: inhibitors; purified FLuc, Km substrates, luminescence inhibition;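 further: plate controls were vehicle for no effect and reference inhibitor for full effect; nearly all actives have a fitted effect of over 55% in size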
Target sequence (P08659 whole entry, looked up): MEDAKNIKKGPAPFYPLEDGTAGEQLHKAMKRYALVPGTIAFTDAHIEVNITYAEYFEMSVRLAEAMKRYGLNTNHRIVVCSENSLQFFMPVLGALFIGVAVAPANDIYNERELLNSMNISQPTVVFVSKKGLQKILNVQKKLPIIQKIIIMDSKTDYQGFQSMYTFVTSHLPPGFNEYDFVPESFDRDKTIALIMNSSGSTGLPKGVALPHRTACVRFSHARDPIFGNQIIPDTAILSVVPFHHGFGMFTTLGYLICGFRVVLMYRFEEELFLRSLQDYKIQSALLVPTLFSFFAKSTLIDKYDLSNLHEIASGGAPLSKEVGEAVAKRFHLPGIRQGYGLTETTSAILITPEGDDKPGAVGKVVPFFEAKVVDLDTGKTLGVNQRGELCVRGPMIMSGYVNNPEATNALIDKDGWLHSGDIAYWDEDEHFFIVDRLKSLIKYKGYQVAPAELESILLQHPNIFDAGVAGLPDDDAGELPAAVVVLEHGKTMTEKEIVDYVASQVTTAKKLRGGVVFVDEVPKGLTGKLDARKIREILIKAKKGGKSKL
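Purified P. pyralis luciferase, 10 nM final, with Km-level 10 uM D-luciferin and 10 uM ATP in 50 mM Tris acetate pH 7.5, 10 mM Mg acetate, 0.01% Tween-20, 0.05% BSA; 6-point qHTS titration about 60 µM downward; luminescence read.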
SMN2 splice enh = SMN2 splice variant enhancement; HEK293 SMN2-luciferase splicing reporter, luminescence, 30-36 h; Potency, µM (highest dose often 46.1 µM), for inactives: at the top dose activity change, positive = activation, most hits filed as activators; hit rate 2.8% among 210,000; further: % of control where 0% means no effect; nearly all actives have a fitted effect of over 55% in size
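qHTS luciferase splicing reporter: luminescence rises when SMN2 exon 7 is included in transfected HEK293 cells. Compound exposure lasted 30-36 h at 37C, with 4.5 mM final sodium butyrate as control, followed by a ONE-Glo read.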
NPC1 promoter act = NPC1 promoter activation; hit rate 2.4% among 320,000; Potency, µM (top dose mostly 9.22 µM), for the others: top-dose activation, usual class: activators; Huh7 NPC1 promoter luciferase reporter, 24 h; further: % of control where 0% means no effect; nearly all actives have a fitted effect of over 60% in size
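Quantitative HTS used a cell-based reporter: Huh7 cells stably bearing the NPC1 promoter upstream of luciferase were treated with compounds for 24 h, and promoter activation was read as luminescence.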
* marks the source's active call; other numbers are inactive results; ? = inconclusive; . = no result shown; [ ] = dose if it differs, or a comment. The call rests on the fitted dose curve; in most records, active means well fitted curve in the direction sought with a large enough effect; inconclusive means small, poorly fitted or top-dose-only effect, or another doubt; inactive means no such curve, though single readings can be large; an effect the other way counts as inactive or inconclusive. Potency means the concentration at half of the fitted maximal effect.

SMILES	Rab9 promoter act	ELG1 genotox	ELG1 repair inh	FLuc modulator	SMN2 splice enh	NPC1 promoter act
Cc1ccc(-c2nn(-c3ccccc3)cc2CN(Cc2ccccc2)C(=O)c2ccco2)o1	2%	-38%	18µM*	-2%	-36%	0%
Cc1cc(C)c(NC(=O)C(C)n2c(=O)cc(C)c3c(C)nn(-c4ccccc4)c32)c(C)c1 (stereo unspecified)	.	.	.	-1%	.	.
Cc1ccc(C(=O)CCS(=O)(=O)c2ccc(F)cc2)cc1	5%	10%	12%	0.76µM*	.	-4%
c1ccc(-c2noc(-c3ccccc3-c3ccccc3)n2)cc1	-5%	0%	17%	-14%	-11%	-2%
COc1ccc(NC(C)=O)cc1NC(=O)c1cccc(S(=O)(=O)N2CCc3ccccc32)c1	-3%	-2%	?	2%	.	0%
Cc1ccc2[nH]c(=O)c(CN(Cc3ccccc3)C(=S)NCCCN(C)C)cc2c1	0.32µM*	0.73µM*	?	0.76µM*	.	0.32µM*
COc1ccc(C(=O)NNC(=O)c2cc3cc(OC)ccc3oc2=O)cc1	-2%	2%	-8%	1%	.	1%
COC(=O)c1ccc(OC)c(CN2CCCN(Cc3cc(C)ccc3C)S2(=O)=O)c1	-2%	-4%	15µM*	1%	.	1%
Cc1ccc(-c2csc3ncnc(Oc4ccc5c(C)cc(=O)oc5c4)c23)cc1	-6%	0%	18µM*	1%	-10%	-2%
O=C(N/N=C/c1c[nH]c2ccccc12)c1cc(-c2ccccc2)n[nH]1	0%	-4%	?	12µM*	2%	-1%
CC(=O)N1CCc2cc(Br)cc(S(=O)(=O)CCC(=O)N3CCN(c4cccc(C)c4C)CC3)c21	.	.	.	-15%	-42%	.
CN(C)CCNc1ncnc2c1cnn2-c1cccc(Cl)c1	.	.	.	24µM*	.	.
CCc1ccc(-c2cc(C(=O)Nc3ccc(S(=O)(=O)NC(C)=O)cc3)c3ccccc3n2)cc1	28%	9%	?	0.54µM*	4%	?
Cc1ccc(/C=C(\C#N)C(=O)Nc2ccccn2)o1	2.5µM*	5.2µM*	?	8.5µM*	18µM*	?
CCOc1cc(C(=O)Nc2ccc(S(=O)(=O)Nc3onc(C)c3C)cc2)cc(OCC)c1OCC	.	-4%	16%	.	.	.
COc1ccccc1NC(=O)N1CCN(c2ccc3nnc(-c4ccc(F)cc4)n3n2)CC1	-13%	-4%	?	5%	-3%	-7%
Cc1ccc(C(=O)Nc2ccc(Oc3cccc(C(F)(F)F)c3)nc2)cc1	-32%	-2%	?	3%	.	-13%
Cc1cc(C)c(NC(=O)CSc2nc(C)cc(C)c2C#N)c(C)c1	.	.	.	0%	-4%	.
CCOC(=O)c1c(NC(=O)CN2C(=O)NC3(CCC(C)CC3)C2=O)sc(C(=O)N(C)C)c1C (stereo unspecified)	-5%	2%	-26%	2%	.	-2%
NC(=O)C1CCN(c2ncnc3c2cnn3-c2ccccc2)CC1	.	.	.	-17%	.	.
N=C1S/C(=C\c2ccccc2F)C(=O)N1c1ccc(F)cc1	-3%	0%	29%	1%	7%	0%
COc1ccccc1NS(=O)(=O)c1cccc(NC(=O)c2cc3ccccc3oc2=O)c1	3.2µM*	23µM*	?	11µM*	14µM*	2.5µM*
COc1ccc(-c2nc3scc(CCNS(=O)(=O)c4ccc(C)cc4)n3n2)cc1	.	.	.	-17%	.	.
COc1ccccc1NC(=O)c1ccc(Cl)c(S(=O)(=O)NCc2ccco2)c1	-3%	1%	-14%	-2%	.	-3%
Cc1cc(NC(=O)c2ccc(C)c(C)c2)no1	2.8µM*	?	?	24µM*	.	3.5µM*
CC(C)(C)c1ccc(/C=C(\C#N)C(=O)Nc2ccccn2)cc1	-2%	-5%	-5%	8.5µM*	.	2%
O=C(NCCCN1CCOCC1)c1cc(-c2ccc3c(c2)OCO3)nc2ccccc12	2%	-5%	-11%	?	4%	0%
Cc1cccc(OCC(=O)Nc2ccc3c(c2)OCO3)c1C	7%	9%	1%	19µM*	0%	9%
Cc1nc(N2N=C(c3ccc(Cl)cc3)CC2c2ccco2)sc1C(=O)N(C)C (stereo unspecified)	2%	1%	?	15µM*	10%	-1%
Cc1nc(SCC(=O)Nc2ccc(OCc3ccccc3)cc2)n[nH]1	?	15%	?	12µM*	.	27%

Screens (PubChem)
